# Source: PubChem BioAssay (NCI)
# This is part of a sample that, as a whole, favours compounds with a hit. Of some 79,000 tested, about 15% had one in any assay. Unmarked numbers belong to inactive results. Calls of active or inactive are those of the source. Rule as the data show it: active = growth inhibition above about 70%; inactive = the rest.
# Columns and labels:
# [1] = NCI Yeast Anticancer Drug Screen. Data for the rad50 strain (AID 155);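 also: 0% = growth of vehicle-only cultures of the same strain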; conditions: S. cerevisiae rad50 strain growth inhibition, stronger effect = higher value
# Procedure, shortened: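 Relative growth inhibition (compound vs vehicle) was measured in yeast with a defined repair-gene alteration.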
# [2] = NCI Yeast Anticancer Drug Screen. Data for the mec2-1 strain (AID 157); conditions: S. cerevisiae mec2-1 strain, stronger effect = higher value
# Procedure, shortened: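 Test agents were screened against the mec2-1 yeast strain, with defined DNA repair or cell cycle alteration. Growth was scored as inhibition against vehicle-only controls.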
# [3] = NCI Yeast Anticancer Drug Screen. Data for the sgs1 mgt1 strain (AID 161);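 also: 0% = growth of cultures given vehicle only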; conditions: S. cerevisiae sgs1 mgt1 strain, stronger effect = higher value
# Procedure, shortened: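 Inhibition of yeast growth, normalised to vehicle-treated controls, is reported for a strain bearing genetic alterations in DNA damage repair.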
# [4] = NCI Yeast Anticancer Drug Screen. Data for the cln2 rad14 strain (AID 165);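 also: 0% = growth equal to vehicle treated cultures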; conditions: S. cerevisiae cln2 rad14 strain, stronger effect = higher value
# Procedure, shortened: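 Growth of compound-exposed yeast (cln2 rad14 genotype) measured and expressed as inhibition relative to vehicle.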
# [5] = NCI Yeast Anticancer Drug Screen. Data for the bub3 strain (AID 167); conditions: S. cerevisiae bub3 mutant strain, stronger effect = higher value
# Procedure, shortened: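 Screening used yeast with an engineered genetic alteration affecting cell cycle control. Compound-exposed cultures were compared with vehicle cultures, and reduced growth was taken as inhibition.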
# [6] = NCI Yeast Anticancer Drug Screen. Data for the mlh1 rad18 strain (AID 175); conditions: S. cerevisiae mlh1 rad18 strain growth inhibition, stronger effect = higher value
# Procedure, shortened: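 In this whole-cell yeast screen, a strain with altered DNA damage repair is challenged with compound, and its growth is measured against matched vehicle-treated controls.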
# [7] = at 5.0 µM (retest, dose inferred, filed as 0.5)
# [8] = at 50.0 µM (retest, dose inferred, filed as 5.0)
SMILES,"growth inhibition [1, 7]","growth inhibition [1, 8]",growth inhibition ([1]; at 50.0 µM),"growth inhibition [2, 7] [%]","growth inhibition [2, 8]",growth inhibition ([2]; at 50.0 µM),"growth inhibition [3, 7]","growth inhibition [3, 8]",growth inhibition ([3]; at 50.0 µM),"growth inhibition [4, 7] [%]","growth inhibition [4, 8]",growth inhibition ([4]; at 50.0 µM),"growth inhibition [5, 7]","growth inhibition [5, 8]",growth inhibition ([5]; at 50.0 µM),"growth inhibition [6, 7]","growth inhibition [6, 8]",growth inhibition ([6]; at 50.0 µM)
CC(CCCN(C)Cc1ccccc1)Nc1ccnc2cc(Cl)ccc12 (stereo not given),88% (active),99% (active),99% (active),53,100% (active),98.3% (active),99% (active),99% (active),99.5% (active),41,99% (active),99.4% (active),86% (active),99% (active),99.5% (active),99% (active),99% (active),98% (active)
COc1ccc(OC)c(/C=C2/C(=O)ON=C2C)c1,-14%,7%,42.4%,-11,5%,54.4%,1%,27%,70% (active),0,14%,22%,11%,23%,43.5%,8%,23%,22.7%
COc1ccnc(-c2cc(OC)cc(/C(N)=N/O)n2)c1,2%,59%,96.8% (active),-4,83% (active),93.1% (active),-2%,63%,96% (active),-5,62%,93.8% (active),-3%,54%,88.7% (active),-4%,77% (active),96.8% (active)
OC(c1ccccc1)c1cccc(Br)c1 (stereo not given),-2%,67%,76.5% (active),-11,77% (active),59.8%,-13%,55%,52.9%,-1,48%,42.6%,-3%,68%,30.1%,14%,77% (active),87.2% (active)
O=C(CN1CCOCC1)Nc1nc(-c2ccc(Cl)cc2)cs1,66%,94% (active),79.6% (active),49,97% (active),53.8%,60%,99% (active),86.4% (active),46,90% (active),62%,65%,67%,77.6% (active),76% (active),99% (active),85% (active)
O=C(O)C1CCC(CC2CC3CCC2C3)CC1 (stereo not given),-146%,79% (active),74.7% (active),-54,54%,88.5% (active),-58%,85% (active),41.8%,-79,65%,44.2%,-73%,69%,73.3% (active),-125%,86% (active),53.8%
COc1ccc(C(=O)c2cc(Br)ccc2O)cc1,-3%,4%,89.3% (active),-6,4%,71.9% (active),-1%,18%,84% (active),-20,-9%,46%,3%,11%,94.5% (active),-1%,-2%,90.1% (active)
S=c1sc2ccccc2n1C=Nc1ccccc1,-2%,83% (active),98.9% (active),-5,97% (active),98.8% (active),-1%,96% (active),98.7% (active),-8,81% (active),96.2% (active),-1%,96% (active),99.1% (active),-2%,79% (active),98.3% (active)
COc1cc2c(cc1OC)C(C)N(C)c1c-2c(OC(C)=O)cc2cc(OC)c(OC)cc12 (stereo not given),2%,52%,82.5% (active),-4,64%,87.4% (active),-4%,67%,64.2%,-8,49%,19.6%,-4%,72% (active),42.2%,-3%,54%,70.5% (active)
O=C(c1ccccc1)c1ccc2c(c1Cl)C(=O)c1ccccc1C2=O,-6%,-1%,43%,-3,-7%,43.8%,0%,0%,63.8%,14,-16%,4%,-8%,-11%,80.5% (active),1%,0%,65.2%
